Test results published in PubChem BioAssay AID1030 (National Center for Advancing Translational Sciences (NCATS), 2008).
Hit rate of the full screen: of about 220,000 compounds, about 16,000 (7.3%) were called active. Not shown: some 25% with an inconclusive outcome. Calls follow the shape of the dose curve; as a rule, active = well fitted inhibition curve with a large enough effect (not every such curve was filed as active); inconclusive = small, poorly fitted or top-dose-only effect, or another doubt; inactive = no such curve, though single readings can be large or run the other way. This excerpt belongs to a sample that is enriched for actives.

Biological target: Aldehyde dehydrogenase 1A1 (Homo sapiens) (UniProt P00352)
Sequence (P00352 whole entry, looked up): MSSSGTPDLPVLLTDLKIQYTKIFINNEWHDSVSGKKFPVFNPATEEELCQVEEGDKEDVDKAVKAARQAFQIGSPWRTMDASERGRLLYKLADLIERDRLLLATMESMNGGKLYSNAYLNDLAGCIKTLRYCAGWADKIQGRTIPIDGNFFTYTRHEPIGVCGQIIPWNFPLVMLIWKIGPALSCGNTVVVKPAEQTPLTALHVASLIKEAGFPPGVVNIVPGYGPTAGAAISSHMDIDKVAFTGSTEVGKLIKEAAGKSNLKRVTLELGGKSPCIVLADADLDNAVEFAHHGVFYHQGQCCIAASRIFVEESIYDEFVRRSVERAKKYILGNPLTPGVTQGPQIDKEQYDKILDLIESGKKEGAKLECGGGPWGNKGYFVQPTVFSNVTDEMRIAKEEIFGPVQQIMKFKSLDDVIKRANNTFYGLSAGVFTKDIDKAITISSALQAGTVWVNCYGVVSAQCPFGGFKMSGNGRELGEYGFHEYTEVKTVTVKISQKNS
Assay: qHTS Assay for Inhibitors of Aldehyde Dehydrogenase 1 (ALDH1A1);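 as to activity, negative = inhibition: plate controls were no enzyme wells and a reference inhibitor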
Details: Purified ALDH1A1, NADH fluorescence, propionaldehyde substrate; series mostly up to 75.3 µM; activity, negative = inhibition: at the top concentration
Potency is read from the fitted curve at half-maximal effect.

Structure (SMILES) | activity, negative = inhibition | Potency
Cc1cc(F)ccc1S(=O)(=O)Nc1ncnc2scc(-c3ccc(F)cc3)c12 | 5.01% (inactive) | –
C/C(=N\OCC(=O)Nc1ccc(Br)cc1)c1cccs1 | 3% (inactive) | –
Cc1ccc(CC2CC(=O)N(c3ccc4c(c3)OCCO4)C2=O)cc1 (centres undefined) | -14.9% (inactive) | –
COc1ccc(F)cc1C(=O)C1CCCN(C(=O)CCc2ccccn2)C1 (centres undefined) | -4.22% (inactive) | –
CCOC(=O)c1[nH]c2c(c1-c1ccccc1)C(=O)CC(c1ccc(Cl)cc1)C2 (centres undefined) | 8.72% (inactive) | –
O=C(CCCOc1ccc(Cl)cc1Cl)NNC(=O)C1CCC1 | 1.22% (inactive) | –
Cc1cccc(CCNS(=O)(=O)c2ccc(S(=O)(=O)NC3CCCC3)cc2)c1 | -12.2% (inactive) | –
COc1ccc(N2CCN(C(=O)CNC(=O)c3ccc(C(C)(C)C)cc3)CC2)cc1 | -14.7% (inactive) | –
CCn1cc(C(=O)Nc2cc(C)ccc2C)c(=O)c2ccc(C)nc21 | 9.15% (inactive) | –
COc1cc(CN2CCNC(=O)C2CC(=O)NCCc2ncccc2C)cc(OC)c1 (centres undefined) | – | 23.8 µM (active)
Cc1c(C(=O)O)nnn1-c1nonc1N | 3.6% (inactive) | –
O=C(CS(=O)(=O)Cc1ccccc1)NCC1CCCO1 (centres undefined) | – | 25.1 µM (active)
OCC1(Cc2ccccc2)CCN(Cc2cc3ccccc3o2)CC1 | 5.22% (inactive) | –
COC(=O)c1sc(=S)n(-c2ccc(Cl)cc2)c1C | -15.1% (inactive) | –
Fc1ccc2nc(N3CCCCC3)sc2c1 | 19.6% (inactive) | –
CC(=O)Cn1ncc(N2CCOCC2)c(Br)c1=O | 3.21% (inactive) | –
O=[N+]([O-])c1cc(Br)c(O)c(/C=N/Nc2nc3ccccc3s2)c1 | 1.2% (inactive) | –
COC(=O)c1cc(NC(=O)c2cccnc2)ccc1N1CCOCC1 | 12.4% (inactive) | –
CN(C)CC(C)(C)CNC(=O)c1cc(Br)cc(Br)c1O | -13.5% (inactive) | –
O=C1[C@@H]2C(c3cccnc3)=NO[C@@H]2C(=O)N1c1ccc(Cl)cc1Cl | – | 3.55 µM (active)
O=S(=O)(Nc1ccccn1)c1cccc(S(=O)(=O)c2ccc(Cl)cc2)c1 | -14.8% (inactive) | –
O=C1c2ccccc2C(=O)N1c1ccccc1S(=O)C(F)(F)F (centres undefined) | 12.6% (inactive) | –

Structure (SMILES) | activity, negative = inhibition | Potency
CCCCC(CC)CNC(=O)CCCCn1c(=O)[nH]c2ccsc2c1=O (centres undefined) | 0.924% (inactive) | –
CC(=O)Nc1ccc(Nc2nc3c(S(=O)(=O)c4ccc(C)c(C)c4)nnn3c3ccccc23)cc1 | 139% (inactive) | –
COc1cc(/C=C2/C(=O)ON=C2C)ccc1OCc1ccccc1F | 4.25% (inactive) | –
C/C(=N/N1CCN(Cc2cccc3ccccc23)CC1)c1cccnc1 | -6.86% (inactive) | –
O=C(Oc1ccc([N+](=O)[O-])cc1)c1ccc(Cl)c(S(=O)(=O)N2CCCCC2)c1 | – | 12.6 µM (active)
O=c1c2ccccc2oc2nc3n(c(=O)c12)CCCS3 | – | 25.1 µM (active)
CC(C)(C)NC(=O)CSC(=Nc1ccccc1F)NC#N | – | 1.26 µM (active)
N#Cc1c(NC(=O)CCCl)sc2c1CCCCC2 | -5.19% (inactive) | –
O=C(CCc1ccccc1)NCCc1cccs1 | 2.95% (inactive) | –
Cc1cc(Cl)ccc1C(=O)C1CCCN(C(=O)CCN2CCCO2)C1 (centres undefined) | -15.5% (inactive) | –
COc1ccc(-c2ccc(CNCCCN3CCOCC3)o2)cc1Cl | 6.17% (inactive) | –
Fc1ccc(CNCc2ccc(Br)cc2)cc1 | 5.3% (inactive) | –
CCOCCCNC(=O)C(NC(=O)Cc1c[nH]c2ccccc12)c1ccc(OC)cc1 (centres undefined) | 15.4% (inactive) | –
Cc1ccnc2nc(C(=O)OCC(=O)N(CC(C)C)CC(C)C)nn12 | -1.78% (inactive) | –
NC1=NC2(CCCCC2)N(c2ccc(F)cc2F)C(N)=N1 | 7.42% (inactive) | –
CCOC(=O)C1(Cc2cccc(OC)c2)CCN(Cc2csc(C(C)=O)c2)CC1 | -5.22% (inactive) | –
CCN1CCN(C(c2cccnc2)c2cc(Cl)c3cccnc3c2O)CC1 (centres undefined) | – | 1.78 µM (active)
CC(C)(C)n1ncc2c(=O)n(Cc3ccc(Cl)cc3)cnc21 | 10.7% (inactive) | –
NCCC(=O)c1ccccc1N | -18% (inactive) | –
NC(N)=Nc1nc2ccc(Br)cc2c(=O)[nH]1 | 11.2% (inactive) | –
COc1ccc(-n2nc3c(c2NC(=O)c2ccc(N4C(=O)CCC4=O)cc2)CSC3)cc1 | -1.08% (inactive) | –
Cn1c(=O)c2c(nc(N3CCCCCC3)n2CC(=O)c2ccc(Br)cc2)n(C)c1=O | -2.72% (inactive) | –

Structure (SMILES) | activity, negative = inhibition | Potency
CN(C)C(CNC(=O)c1ccc(S(=O)(=O)NCc2ccco2)cc1)c1ccccc1 (centres undefined) | 11.2% (inactive) | –
CN(CCc1cnn(C)c1)Cc1cn(C)nc1-c1ccccc1F | 2.47% (inactive) | –
CC(O)CNCCOc1cccc(Oc2ccccc2)c1 (centres undefined) | -2.23% (inactive) | –
Cc1cccc(NC(=S)NCCc2ccc(F)cc2)c1C | -1.95% (inactive) | –
COc1ccc(OC)c(S(=O)(=O)NCCC(C)C)c1 | – | 14.1 µM (active)
COC(=O)Cc1ccc(NC(=S)NCc2ccccc2)cc1 | 1.73% (inactive) | –
O=C(COC(=O)c1ccncc1)c1ccccc1 | -0.468% (inactive) | –
CC1=C(C(=O)Nc2ccccc2)C(c2cccs2)C(C#N)=C(SCC#N)N1 (centres undefined) | – | 22.4 µM (active)
COc1cc(C(=O)N(Cc2ccc(N(C)C)cc2)C2CCS(=O)(=O)C2)cc(OC)c1OC (centres undefined) | -4.2% (inactive) | –
COc1ccc(-n2c(C)nn(CC3CC3)c2=O)cc1 | -1.71% (inactive) | –
COC(=O)C(C(=O)OC)[C@@H](NC=O)c1ccccc1 | 2.08% (inactive) | –
O=C(NC(=S)Nc1ccc(S(=O)(=O)N2CCOCC2)cc1)c1ccccc1[N+](=O)[O-] | – | 7.94 µM (active)
Cc1nnc(SCCCn2c(N3CCCCC3)nc3c2c(=O)[nH]c(=O)n3C)s1 | – | 14.1 µM (active)
S=C(NNC(=S)NC1CC2C=CC1C2)NC1CC2C=CC1C2 (centres undefined) | – | 12.6 µM (active)
COc1cc2sc(C)nc2cc1C | -4.43% (inactive) | –
Cc1coc2c(O)cc3c(c12)OC1(N2CCCCC2)C(=O)NCCCC31 (centres undefined) | – | 20 µM (active)
OC[C@H]1O[C@@H](n2cnc3c(NC4CCCC4)ncnc32)[C@H](O)[C@H]1O | -8.77% (inactive) | –
COc1cc(CN2CC(C)CC(C)C2)cc([N+](=O)[O-])c1O (centres undefined) | -4.5% (inactive) | –
COc1ccc(N2CCN(Cc3nnc(-c4ccccc4)o3)CC2)cc1 | 2.42% (inactive) | –
Clc1ccc(-c2csc(-c3ccncc3)n2)cc1 | -2.8% (inactive) | –
COc1cc(CNC2CCCC2)c(Br)cc1OCc1ccccc1 | 4.19% (inactive) | –
Cc1ccc(N(C(=O)c2ccc(S(=O)(=O)N(C)C)cc2)C2C=CS(=O)(=O)C2)cc1 (centres undefined) | -1.32% (inactive) | –

Structure (SMILES) | activity, negative = inhibition | Potency
COc1ccccc1-c1nnc(SCC(=O)Nc2cc(C)on2)o1 | 10.9% (inactive) | –
Cc1cc(Cl)ccc1OCCCC(=O)NCc1ccccn1 | 5.45% (inactive) | –
Cc1ccc(N2C(=O)CC(NCc3ccc4c(c3)OCO4)C2=O)cc1Cl (centres undefined) | – | 22.4 µM (active)
C=CCn1c2ccccc2c2nnc(SC(CC)C(=O)Nc3nc(C)c(C(=O)OCC)s3)nc21 (centres undefined) | -8.14% (inactive) | –
CN(C)C(CNC(=O)Cc1ccc([N+](=O)[O-])cc1)c1ccccc1 (centres undefined) | 0.871% (inactive) | –
CCc1nnc(NC(=O)CCCSc2nc3ccccc3[nH]2)s1 | 0.0522% (inactive) | –
Cc1ccc(S(=O)(=O)Cc2cc(-c3ccc(Cl)cc3)no2)cc1 | -5.52% (inactive) | –
Cc1ccccc1C(=O)N1CCC(C(=O)Nc2ccc(S(=O)(=O)N(C)C(C)C)cc2)CC1 | – | 12.6 µM (active)
O=C(Nc1nc(-c2ccc3c(c2)OCO3)cs1)c1ccncc1 | 5.35% (inactive) | –
N#CC1=C(N)Oc2n[nH]c(CSc3ccccc3)c2C12C(=O)Nc1ccccc12 (centres undefined) | – | 10 µM (active)
COc1cccc(N2C(=O)C3CCCN3C2c2ccc(F)cc2)c1 (centres undefined) | -13% (inactive) | –
Cc1ccccc1-n1nnnc1SCCCC(=O)c1ccc(F)cc1 | – | 0.0794 µM (active)
CC1(C)CC(=O)C(N=Nc2c(F)cccc2F)=C(O)C1 | – | 12.6 µM (active)
COc1ccc(/C(O)=C2/C(=O)C(=O)N(CCCN(C)C)C2c2ccccc2)cc1OC (centres undefined) | 0.02% (inactive) | –
Cc1noc(C)c1CCC(=O)O | 13.5% (inactive) | –
CC(C)OCCCNC(=S)N1CCC(C(=O)c2ccc3c(c2)OCCO3)CC1 | -11.4% (inactive) | –
O=C(O)C1C2CC2CN1C(=O)c1ccc(Cl)cc1Cl (centres undefined) | 1.47% (inactive) | –
CCCCSc1nc2ccccc2[nH]1 | -4.29% (inactive) | –
O=C(CC1C(=O)NCCN1CC(c1ccccc1)c1ccccc1)NCCc1cn[nH]c1 (centres undefined) | – | 14.1 µM (active)
CC(=O)c1cc(C#N)c(SCC(=O)Nc2nccs2)nc1C | 2.59% (inactive) | –
COc1ccc(-c2ccc(OC(=O)NC3CCS(=O)(=O)C3)cc2)cc1 (centres undefined) | 8.45% (inactive) | –
CC(C)n1c(CN2CCN(Cc3ccccc3)CC2)nc2ccccc21 | -3.01% (inactive) | –

Structure (SMILES) | activity, negative = inhibition | Potency
C=CCOc1nc2c(c(=O)n(C)c(=O)n2C)n1Cc1ccc(Cl)cc1Cl | -3.47% (inactive) | –
O=C(Nc1ccccc1C(=O)N1CCOCC1)c1ccc(CSc2ccccc2)cc1 | 5.23% (inactive) | –
CCc1ccc(C(=O)OCC(=O)NCC(F)(F)F)cc1 | -2.12% (inactive) | –
Cc1ccc(-c2noc(CSc3nnc(-c4ccccc4)n3C)n2)cc1 | -1.16% (inactive) | –
Cc1cccc(-n2c(Cc3cc(=O)[nH]c(=O)[nH]3)nnc2SCC(=O)Nc2cccc(C(F)(F)F)c2)c1 | -2.03% (inactive) | –
O=C1NCC(=O)N(Cc2ccccc2)/C1=C/c1ccccc1 | 0.224% (inactive) | –
Cc1nc(NC(=O)c2cccc(Cl)c2)sc1-c1csc(Nc2cccc(Cl)c2)n1 | -7.1% (inactive) | –
COc1ccc2c(c1)C(c1cccs1)=NNC(c1cccnc1)=N2 | -17.1% (inactive) | –
C#CCCOC(=O)N1C2=NC(C(=O)OC)=C(C(=O)OC)[C@@H]3N(C)c4ccc(OC)cc4[C@]23C[C@H]1C(=O)OC | 4.88% [at 13.5 µM] (inactive) | –
CCOc1cc(/C=C(/C#N)c2ccc(Cl)cc2)cc(Cl)c1OCC(=O)O | -0.694% (inactive) | –
Cn1cc(CN2CCCC(CO)C2)c(-c2ccc(Oc3ccccc3)cc2)n1 (centres undefined) | -3.15% (inactive) | –
Cc1cc(NC(=O)CCC2COc3ccccc3O2)no1 (centres undefined) | -3.2% (inactive) | –
N=C1C(c2nc3ccccc3[nH]2)=C(O)CN1NC(=O)c1c[nH]c2ccccc12 | 8.77% (inactive) | –
CC(OC(=O)CNS(=O)(=O)/C=C/c1ccccc1)C(=O)Nc1ccc(S(=O)(=O)N2CCCC2)cc1 (centres undefined) | – | 1.26 µM (active)
CC(C)(C)c1nc2ccccc2c(=O)n1N1C(=O)c2ccccc2C1=O | -5.76% (inactive) | –
O=C(COC(=O)c1ccc2c(c1)OCCO2)NCc1ccccc1 | 2.29% (inactive) | –
CN(CC(=O)NC1CCCC1)S(=O)(=O)c1cnc[nH]1 | 15.3% (inactive) | –
COc1cccc(Cn2c(=O)c(-c3cc(F)cc(F)c3)nc3cnc(OC)nc32)c1 | -9.66% (inactive) | –
COC(=O)C1=C(C)NC(=O)CC1c1ccccc1OC (centres undefined) | -0.136% (inactive) | –
COc1ccc(OC)c(C(c2nnnn2C(C)(C)C)N2CCc3ccccc3C2)c1 (centres undefined) | -4.68% (inactive) | –
CC(NC(=O)COC(=O)c1ccc2c(c1)OCO2)c1ccccc1 (centres undefined) | -4.82% (inactive) | –
